Measurements published in PubChem BioAssay.
Active and inactive are the calls of the source. Unless noted, the rule behind the calls is not given here.

What was measured:
[1] = resazurin metabolic signal in HepG2 cells – cell-based, resazurin fluorescence, 24 h, PK04 Diversity Set, profiling panel (AID 1172); conditions: HepG2 viability, higher = more signal; note: test concentration not given here
[2] = budding yeast growth changes without added modifier – OD600, strain BY4716, 24 h, basal condition, primary screen (AID 1173); conditions: S. cerevisiae BY4716 growth, OD600, 24 h; higher = more signal, called active from +8 up or from −8 down
[3] = viability profiling in MM1S myeloma cells – cell-based, resazurin fluorescence, basal, 24 h, PK04 Diversity Set, profiling panel (AID 1174); conditions: higher = more signal, called active from +8 up or from −8 down;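 note: MM1S multiple myeloma cell line; test concentration not given here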
[4] = molecular target: Dihydroorotate dehydrogenase (quinone), mitochondrial (Plasmodium falciparum (isolate 3D7)) (UniProt Q08210); test: inhibition of P. falciparum DHODH – biochemical, C-terminal His tag, absorbance 600 nm, primary screen (AID 1175); conditions: PfDHODH enzyme, DCIP absorbance 600 nm; higher = more signal, called active from +8 up or from −8 down;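 note: recombinant parasite enzyme with a five histidine tag at its C terminus; test concentration not given here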
Chain of Dihydroorotate dehydrogenase (quinone), mitochondrial (Plasmodium falciparum (isolate 3D7)) (Q08210 whole entry, looked up): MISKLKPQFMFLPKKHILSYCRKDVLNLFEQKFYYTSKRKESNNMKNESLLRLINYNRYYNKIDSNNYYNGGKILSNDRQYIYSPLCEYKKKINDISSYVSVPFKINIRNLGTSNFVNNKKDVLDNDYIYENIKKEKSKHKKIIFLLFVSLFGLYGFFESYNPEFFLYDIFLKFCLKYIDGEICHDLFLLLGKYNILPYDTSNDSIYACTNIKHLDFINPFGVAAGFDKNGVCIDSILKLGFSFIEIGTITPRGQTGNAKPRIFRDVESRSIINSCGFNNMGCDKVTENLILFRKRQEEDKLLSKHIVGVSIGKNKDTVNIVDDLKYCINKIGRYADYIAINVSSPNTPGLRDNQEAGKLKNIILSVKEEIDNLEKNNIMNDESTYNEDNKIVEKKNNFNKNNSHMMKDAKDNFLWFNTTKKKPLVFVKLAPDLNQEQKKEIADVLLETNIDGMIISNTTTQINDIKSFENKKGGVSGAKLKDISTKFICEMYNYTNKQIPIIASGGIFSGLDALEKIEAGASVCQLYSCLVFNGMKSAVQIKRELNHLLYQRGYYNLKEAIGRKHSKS

[5] = inhibition of PAO1 biofilm formation – strain PAO1, LB-PBS medium, absorbance 600 nm, primary screen (AID 1176); note: test concentration not given here; conditions: P. aeruginosa PAO1 growth/biofilm, A600, 12 h; higher = more signal
[6] = growth modulation of vineyard yeast isolate – strain RM11-1a, OD600, basal, 24 h, primary screen (AID 1177);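 note: cultures grown under basal conditions with no added stressor; test concentration not given here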; conditions: S. cerevisiae RM11-1a growth, OD600, 24 h; higher = more signal, called active from +8 up or from −8 down
[7] = growth of efflux-deficient E. coli DRC39 – strain DRC39, OD650, 24 h, E. coli filamentation inducers, primary screen (AID 1178);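 note: growth measured as culture turbidity by optical density at 650 nm; test concentration not given here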; conditions: E. coli DRC39 acrAB, higher = more signal, called active from +8 up or from −8 down
[8] = growth of efflux-deficient E. coli DRC39 – strain DRC39, OD650, 48 h, E. coli filamentation inducers, primary screen (AID 1179);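 note: screen aims at cell division blockers that make cells filament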; conditions: E. coli DRC39 delta-acrAB growth, higher = more signal, called active from +8 up or from −8 down
[9] = viability profiling in RPMI8226 myeloma cells – cell-based, resazurin fluorescence, basal, 24 h, PK04 Diversity Set, profiling panel (AID 1180); conditions: higher = more signal;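 note: RPMI8826 multiple myeloma cell line at 5000 cells per well; test concentration not given here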
[10] = molecular target: E3 ubiquitin-protein ligase XIAP (Homo sapiens) (UniProt P98170); test: small molecules binding XIAP protein – biophysical, small-molecule microarray, fluorescence 635 nm, primary screen (AID 1181); conditions: higher = more signal;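 note: score merges 667 nm emission and signal to noise over triplicate slides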
Chain of E3 ubiquitin-protein ligase XIAP (Homo sapiens) (P98170 whole entry, looked up): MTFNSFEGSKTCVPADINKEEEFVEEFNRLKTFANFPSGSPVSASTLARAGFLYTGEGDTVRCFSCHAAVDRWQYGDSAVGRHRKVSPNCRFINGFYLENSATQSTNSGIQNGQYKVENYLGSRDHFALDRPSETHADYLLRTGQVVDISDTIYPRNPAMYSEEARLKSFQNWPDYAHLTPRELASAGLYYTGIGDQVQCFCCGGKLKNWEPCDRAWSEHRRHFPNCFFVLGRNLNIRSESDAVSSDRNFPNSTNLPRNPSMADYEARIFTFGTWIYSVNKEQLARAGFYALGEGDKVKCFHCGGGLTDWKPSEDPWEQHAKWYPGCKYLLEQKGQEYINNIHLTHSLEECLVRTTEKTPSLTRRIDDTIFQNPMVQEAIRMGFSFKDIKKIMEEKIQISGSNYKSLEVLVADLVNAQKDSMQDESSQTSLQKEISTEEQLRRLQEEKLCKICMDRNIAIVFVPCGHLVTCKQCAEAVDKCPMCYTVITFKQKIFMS

SMILES | z-score [1] | z-score [2] | z-score [3] | composite z-score [4] | z-score [5] | z-score [6] | z-score [7] | z-score [8] | z-score [9] | composite z-score [10]
O=C(Nc1cc(Br)ccc1C(=O)NCc1cccc(O)c1)c1ccccc1 | -1.11 | -0.887 (inactive) | -0.407 (inactive) | 0.591 (inactive) | 0.034 (inactive) | 0.659 (inactive) | 1.45 (inactive) | 1.06 (inactive) | -0.565 | 0.41
COc1ccccc1CN1C(=O)c2ccccc2[C@@]2(Cc3ccccc3N(C3CC3)C2=O)[C@@H]1c1ccc(CO)cc1 | 0.409 | 0.162 (inactive) | -0.319 (inactive) | -6.76 (inactive) | -0.255 (inactive) | -0.522 (inactive) | -0.473 (inactive) | -0.694 (inactive) | -0.343 | -0.232
O=C1O[C@H](c2ccccc2)[C@H](c2ccccc2)N2[C@H]1[C@@H](C(=O)N1CCN(c3ncccn3)CC1)[C@]1(C(=O)Nc3ccc(C#CCCO)cc31)[C@H]2c1ccc(OCCO)cc1 | 0.956 | 1.01 (inactive) | -0.901 (inactive) | -0.692 (inactive) | 3.36 (inactive) | 1.2 (inactive) | 0.275 (inactive) | -0.432 (inactive) | 0.747 | 0.256
C=CCC(OC(C)=O)[C@@H]1[C@@H](N(Cc2ccc(-c3cccc(C(F)(F)F)c3)o2)C(=O)c2cccc3ccccc23)c2cc(OCCCO)ccc2N1C(=O)c1ccc(-c2ccccc2)cc1 (stereo not given in full) | -1.02 | -0.0033 (inactive) | -1.1 (inactive) | 0.821 (inactive) | -0.416 (inactive) | 0.0679 (inactive) | 0.147 (inactive) | -0.241 (inactive) | -0.851 | -0.031
C=C[C@H](C)[C@H](OC(=O)Nc1ccc(SC)cc1)c1ccc(O)c2ccccc12 | -1.13 | -18.5 (active) | -3.69 (inactive) | -2.47 (inactive) | 0.802 (inactive) | -3.62 (inactive) | -1.46 (inactive) | -1.6 (inactive) | -2.55 | 0.0528
COc1cc(C(O)C2C=CC3C(=O)NC(=O)C3N2Nc2ccc(Cl)cc2Cl)cc(OC)c1OC (stereo not given) | -0.925 | -12.7 (active) | -0.679 (inactive) | 0.0871 (inactive) | 0.683 (inactive) | 0.1 (inactive) | -0.305 (inactive) | -0.425 (inactive) | -0.933 | 0.0454
O=C1OCC=C[C@H]2OC34C=CCN(CCN5CCOCC5)C(=O)[C@H]3N(CCCCCO)C(=O)[C@@H]4[C@@H]12 (stereo not given in full) | -0.267 | -0.654 (inactive) | -1.12 (inactive) | 0.31 (inactive) | -0.525 (inactive) | 0.105 (inactive) | -1.18 (inactive) | -1.37 (inactive) | -0.82 | 0.11
O=C1O[C@H](c2ccccc2)[C@H](c2ccccc2)N2[C@H]1[C@@H](C(=O)N1CCN(c3ncccn3)CC1)[C@]1(C(=O)Nc3ccc(C#CCCO)cc31)[C@H]2c1ccccc1OCCO | -0.141 | 0.687 (inactive) | -0.31 (inactive) | -0.49 (inactive) | 1.34 (inactive) | 1.91 (inactive) | 0.156 (inactive) | 0.614 (inactive) | -1.36 | -0.16
COC(=O)[C@H]1N=C(c2ccc(OCCCO)cc2)O[C@H]1c1ccccc1CN=[N+]=[N-] | 1.55 | -0.785 (inactive) | 0.236 (inactive) | 0.982 (inactive) | -0.043 (inactive) | 1.29 (inactive) | 0.535 (inactive) | -0.0456 (inactive) | 1.32 | 0.331
[N-]=[N+]=NCc1ccccc1[C@H]1OC(c2ccc(OCCCO)cc2)=N[C@@]1(Cc1ccccc1)C(N)=O | 1.16 | -3.32 (inactive) | -0.0284 (inactive) | -0.174 (inactive) | -0.195 (inactive) | 1.01 (inactive) | 0.961 (inactive) | 0.195 (inactive) | -0.373 | -0.124
CCCc1cc2c(n1Cc1ccc(OC)cc1)C(C)C1CN(C(=O)c3ccccc3)C(C)(C(=O)OC)C21 (stereo not given) | -1.34 | 1.08 (inactive) | -1.69 (inactive) | -0.118 (inactive) | 1.21 (inactive) | 0.864 (inactive) | -1.09 (inactive) | -0.395 (inactive) | -1.7 | 0.493
CCCCC(=C=CC[C@H](O)c1cccc(OCCO)c1)C[C@H](O)COCc1ccccc1 | 1.38 | -0.919 (inactive) | 0.202 (inactive) | -1.06 (inactive) | 0.342 (inactive) | 0.178 (inactive) | 0.525 (inactive) | 0.122 (inactive) | 0.774 | -0.165
Cc1ccccc1C(O)C1C=CC2C(=O)N(Cc3ccccc3)C(=O)C2N1n1cnnc1 (stereo not given) | 1.09 | 0.232 (inactive) | -0.562 (inactive) | -0.407 (inactive) | 0.726 (inactive) | -0.226 (inactive) | -0.197 (inactive) | 0.208 (inactive) | -0.408 | -0.184
CCCCC(CC)C(O)C1C=CC2C(=O)NC(=O)C2N1Nc1ccccn1 (stereo not given) | -1.39 | 0.332 (inactive) | -1.51 (inactive) | 0.56 (inactive) | 1.2 (inactive) | 0.852 (inactive) | -0.486 (inactive) | -0.112 (inactive) | -0.675 | 0.24
COCCCNC(=O)[C@@H]1c2ccccc2C(=O)N(c2ccc(C)cn2)[C@H]1c1ccc(CO)cc1 | -1.23 | 0.357 (inactive) | 0.507 (inactive) | 0.293 (inactive) | 0.242 (inactive) | 0.169 (inactive) | -0.541 (inactive) | -0.856 (inactive) | 0.162 | -0.195
CC(C)NC(=O)[C@@]1(Cc2ccccc2I)c2ccccc2C(=O)N(Cc2ccccc2C(F)(F)F)[C@H]1c1ccc(CO)cc1 | 0.406 | 0.835 (inactive) | 1.09 (inactive) | -0.327 (inactive) | 0.82 (inactive) | -0.272 (inactive) | 0.52 (inactive) | -0.319 (inactive) | 0.508 | -0.206
CC(C)(C)OC(=O)CC[C@]1(C(=O)N2CCCCC2)N=C(c2ccc(OCCCO)cc2)O[C@H]1c1ccccc1CN=[N+]=[N-] | -0.725 | -0.451 (inactive) | 0.0183 (inactive) | -0.625 (inactive) | 0.618 (inactive) | -0.391 (inactive) | 2.41 (inactive) | 2.39 (inactive) | -0.357 | 0.0346
O=C1c2ccccc2C(=O)C2CC([C@H]3Oc4ccccc4S(=O)(=O)N4CCC[C@@H]34)=CCC12 (stereo not given in full) | 0.0623 | -2.32 (inactive) | -0.583 (inactive) | 0.0834 (inactive) | -0.246 (inactive) | -0.841 (inactive) | 1.96 (inactive) | 0.34 (inactive) | 0.183 | 0.0374
